# Experimental data reported in PubChem BioAssay (NCI).
# About 79,000 compounds went through this panel and 15% of them were active in at least one assay; those are over-represented in the sample as a whole. Values without a mark were called inactive. The source made the active and inactive calls. No stated cut-off is given here; in the data, active means growth inhibition above about 70%; inactive means the rest.
# Assay: NCI Yeast Anticancer Drug Screen. Data for the rad50 strain (AID 155);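 further: 0% = growth of vehicle-only cultures of the same strain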
# Conditions: S. cerevisiae rad50 strain growth inhibition; at 50.0 µM; hits give high values
# Method: Growth inhibition of yeast strains with defined genetic alterations is measured as a screen for potential anti-cancer activity. Selected strains with alterations in DNA damage repair or cell cycle control were exposed to compounds and growth inhibition was measured relative to vehicle treated controls. The strain used in this assay is rad50
row,SMILES,growth inhibition
1,COc1ccc(-c2cc(-c3ccccc3)c(-c3ccccc3)nn2)cc1CN1CCOCC1,2.65%
2,C/C(C=C(C#N)C#N)=C\c1cccc(F)c1,55.7%
3,C=CCNc1ccc(Cl)cc1Cl,-3.5%
4,COC(=O)NC1=Nc2ccccc2N(C(=O)Oc2ccccc2)S1,7.8%
5,CCCCc1c2c(nc3c1CCCC3=O)C(=O)CCC2,-11.3%
6,O=[N+]([O-])c1cc([N+](=O)[O-])c(/C=C/c2ccccc2Cl)cc1/C=C/c1ccccc1Cl,-10.2%
7,O=C1CSC(c2ccccn2)N1CCN1C(=O)CSC1c1ccccn1 (stereo not given),7.4%
8,c1ccc(C(NC2=NCCO2)C2CC2)cc1 (stereo not given),-12.8%
9,Cc1cccc[n+]1CCC(N)=O,-6.55%
10,NC1c2c(Br)sc(N3CCCC3)c2C(=O)C1O (stereo not given),8.05%
11,O=C(CSc1nnc(-c2ccc(N=Cc3ccc(Cl)cc3)cc2)o1)Nc1ccc(Cl)cc1,3.1%
12,Nc1ccncn1,-20.9%
13,Brc1cc2ccccc2nc1-c1ccccc1,-2.3%
14,CC(C)NC(=O)c1ccccc1Sc1ccccc1CN(C)C(C)C,-11.3%
15,CCOC(=O)c1nc2cc(C(F)(F)F)ccc2nc1Nc1ccc(OC)c(OC)c1,-18.1%
16,O=CC1CCCc2ccccc21 (stereo not given),17.1%
17,CCCC1CCCC12CCc1ccccc1C2=O (stereo not given),15.3%
18,CCCCOCCOC(=O)CCCCCC1C=CCCC1 (stereo not given),10.8%
19,O=C(O)c1cccc2c1C1CCC2c2cccc(C(=O)O)c21,-29.2%
20,CC(NC(=O)CN)C(=O)O (stereo not given),-43.4%

row,SMILES,growth inhibition
1,COc1ccc2oc(=O)c(-c3csc(-c4ccccc4)n3)cc2c1,13.6%
2,O=C(OC1C#CCSCC#C/C=C\1)c1cnc2ccccc2n1 (stereo not given),-34%
3,Cc1ccc(C(=O)N(C(C)C)C(C)C)cc1N=NN(C)C,-10%
4,CNc1ccccc1C(=O)N/N=C/c1cccc([N+](=O)[O-])c1,-0.9%
5,CC(=S)N=Cc1c(C)[nH]n(-c2ccccc2)c1=O,-49.4%
6,Cc1ccc(C2(C(=O)O)CC2)cc1,-3.2%
7,CC1=CCCC(C)(C)C1/C=C/C(C)=N/NC(=O)Nc1ccccc1 (stereo not given),32.2%
8,CCOC(C)=C(C#N)C#N,8.9%
9,CC(C)(c1ccc(O)c(Cl)c1)c1cc(Cl)c(O)c(S(=O)(=O)O)c1,10.8%
10,O=C1NC(=O)C(=CN2C(=O)/C(=C/c3ccc(O)cc3)SC2=S)C(=O)N1,-6.6%
11,O=c1c2ccccc2oc2cc3c(c(O)c12)CCCC3,-7.65%
12,c1ccc2c(c1)C1c3ccccc3C2C2OC12 (stereo not given),14.2%
13,O=C1NC(=O)C(=Nc2cccc3c(=O)[nH][nH]c(=O)c23)C(c2nc3ccccc3s2)C1=O (stereo not given),20.2%
14,CCC(C(=O)O)C(C)(C)C (stereo not given),6.8%
15,CC(C)CC(Nc1ccc2ccccc2c1)C(N)=O (stereo not given),-6.9%
16,CCC(C)OC(=O)/C(Br)=C1/OC(=O)c2ccccc2-c2ccccc21 (stereo not given),-1.55%
17,CC(CCC(=O)O)[C@H]1CCC2[C@@H]3C(=O)C[C@@H]4CC(O)CC[C@]4(C)C3CC[C@@]21C (stereo not given in full),38.8%
18,Cn1c(CC(O)c2nc3ccccc3n2C)nc2ccccc21 (stereo not given),-18.7%
19,COc1cc(-c2cc(=O)c3cc4c(=O)cc(-c5cc(OC)c(OC)c(OC)c5)oc4cc3o2)cc(OC)c1OC,-11.2%
20,Cc1ccc(C2=CC(=O)/C(=C\C(=O)c3ccc(Br)cc3)O2)c(C)c1,76.8% (active)
